From PubChem BioAssay (NCATS)
Results filed as inconclusive are left out. Active and inactive are the calls of the source. The call rests on the fitted dose curve; in most records, active means well fitted inhibition curve with a large enough effect; inconclusive means small, poorly fitted or top-dose-only effect; inactive means flat fitted curve, though single readings scatter. Where a SMILES comes first, the peptide text is derived from it. [ ]: non-standard residue; d: D form. dPhe(4-Cl) = N[C@H](Cc1ccc(Cl)cc1)C(=O)O; d2Nal = N[C@H](Cc1ccc2ccccc2c1)C(=O)O; dCit = NC(=O)NCCC[C@@H](N)C(=O)O; d3Pal = N[C@H](Cc1cccnc1)C(=O)O

Experiments:
Test in all cases: Cytotoxic Profiling of Annotated Libraries Using Quantitative High-Throughput Screening (AID 1296008); further: nearly all actives have a fitted effect of over 60% in size
Settings in all cases: Five cell lines viability, CellTiter-Glo ATP luminescence, 48-72 h; max response: hits give low values
CRL-7250 = normal cell line; tested on: CRL-7250
In short: (§1)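 Compounds were pin-transferred onto cells and incubated 48 or 72 hr at 37 degree Celsius, 95% humidity. CellTiter-Glo was added, plates sat 10 min at room temperature, then ATP-coupled luminescence was imaged as the viability read-out.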

HEK293 = tested on: HEK293
In short: as §1

HaCat = tested on: HaCat
In short: as §1

KB-3-1 = tested on: KB-3-1
In short: as §1
On the % scale 0 is the no-effect control and ±100 the full control effect; potency means the concentration at half of the fitted maximal effect.

COc1cc2c(cc1O)CC[C@H]1[C@@H]2CC[C@]2(C)[C@H](O)CC[C@@H]12
active: Potency (CRL-7250) 14600 nM | Potency (HEK293) 1030 nM | Potency (HaCat) 580 nM | Potency (KB-3-1) 1640 nM

N#Cc1cnc2cnc(NCc3cccnc3)cc2c1Nc1ccc(F)c(Cl)c1
inactive: max response (KB-3-1) -15.8%
active: Potency (CRL-7250) 5170 nM | Potency (HEK293) 3660 nM | Potency (HaCat) 20600 nM

O=C(O)C(O[C@@H]1O[C@H](CO[C@@H]2O[C@H](CO)[C@@H](O)[C@H](O)[C@H]2O)[C@@H](O)[C@H](O)[C@H]1O)c1ccccc1 (some centres not stated)
inactive: max response (CRL-7250) -5.65% | max response (HEK293) -7.94% | max response (HaCat) -3.34% | max response (KB-3-1) 7.09%

CC(=O)N[C@H](Cc1ccc2ccccc2c1)C(=O)N[C@H](Cc1ccc(Cl)cc1)C(=O)N[C@H](Cc1cccnc1)C(=O)N[C@@H](CO)C(=O)N[C@@H](Cc1ccc(O)cc1)C(=O)N[C@H](CCCNC(N)=O)C(=O)N[C@@H](CC(C)C)C(=O)N[C@@H](CCCN=C(N)N)C(=O)N1CCC[C@H]1C(=O)N[C@H](C)C(N)=O (Ac-[d2Nal][dPhe(4-Cl)][d3Pal]SY[dCit]LRP[dA]-NH2)
inactive: max response (CRL-7250) -7.92% | max response (HEK293) -0.834% | max response (HaCat) -5.33% | max response (KB-3-1) 9.13%

C[C@@H]1O[C@@H](OC[C@H]2O[C@@H](OC(CCCCc3ccc(O)cc3)CCc3ccc(O)cc3)[C@H](O)[C@@H](O)[C@@H]2O)[C@H](O)[C@H](O)[C@H]1O (some centres not stated)
inactive: max response (CRL-7250) 3.8% | max response (HEK293) 1.77% | max response (HaCat) -5.01% | outcome (KB-3-1)

O=C(Nc1nc2ccccc2n1CCc1ccccc1)c1ccccc1
inactive: max response (CRL-7250) 1.35% | max response (HEK293) -110% | outcome (HaCat) | max response (KB-3-1) 5.59%

COC(=O)c1ccccc1O[C@@H]1O[C@H](CO)[C@@H](O)[C@H](O)[C@H]1O[C@@H]1O[C@@H](C)[C@H](O)[C@@H](O)[C@H]1O
inactive: outcome (CRL-7250) | max response (HEK293) 3.36% | max response (HaCat) -1.51% | max response (KB-3-1) 3.4%

O=C(NCc1ccccn1)Nc1nnc(-c2ccco2)o1
inactive: max response (CRL-7250) 0.451% | max response (HEK293) -0.62% | max response (HaCat) 1.95% | max response (KB-3-1) 3.97%

COC(=O)C1=COC(O[C@@H]2O[C@H](CO)[C@@H](O)[C@H](O)[C@H]2O)[C@H]2[C@@H]1[C@H](OC(=O)CCc1ccc(O)cc1)C[C@]2(C)O (some centres not stated)
inactive: outcome (CRL-7250) | max response (HEK293) 0.992% | max response (HaCat) -1.18% | max response (KB-3-1) -2.46%

CC(C)c1cc2c(c(O)c1O)[C@@]13CCCC(C)(C)[C@@H]1[C@H](OC3=O)C2=O
inactive: max response (CRL-7250) 0.881% | max response (HEK293) -6.57% | max response (HaCat) -2.13% | max response (KB-3-1) -17.1%

CC1(C)CC[C@]2(C(=O)O[C@@H]3O[C@H](CO)[C@@H](O)[C@H](O)[C@H]3O)CC[C@]3(C)C(=CCC4[C@@]5(C)C[C@@H](O)[C@H](O)C(C)(C)C5CC[C@]43C)C2[C@@H]1O (some centres not stated)
inactive: max response (CRL-7250) 0.543% | max response (HEK293) 0.957% | max response (HaCat) 2.98% | outcome (KB-3-1)

CON(C)C(=O)[C@H](O)[C@H](Cc1ccccc1)NC(=O)c1cc2cc(Cl)ccc2[nH]1
inactive: outcome (CRL-7250) | max response (HEK293) -8.5% | max response (HaCat) -24.4% | max response (KB-3-1) 5.78%

Cc1onc(C(=O)N2CCN(C(c3ccc(Cl)cc3)c3ccc(Cl)cc3)CC2)c1[N+](=O)[O-]
active: Potency (CRL-7250) 580 nM | Potency (HEK293) 820 nM
inactive: max response (HaCat) 0.662% | max response (KB-3-1) -21.9%

CC1(C)CC[C@]2(C(=O)O[C@@H]3O[C@H](CO)[C@@H](O)[C@H](O)[C@H]3O)CC[C@]3(C)C(=CCC4[C@@]5(C)CC[C@H](O[C@@H]6O[C@H](C(=O)O)[C@@H](O)[C@H](O)[C@H]6O)[C@@](C)(CO)C5CC[C@]43C)C2C1 (some centres not stated)
inactive: max response (CRL-7250) 1.86% | max response (HEK293) -6.82% | outcome (HaCat) | max response (KB-3-1) -0.849%

CC1=CC2/C=C(\C)CC[C@@H](O)[C@@H](O)[C@@H]3O[C@@H]3C(=O)[C@]23C(=O)N[C@@H](CC(C)C)[C@@H]3[C@@H]1C (some centres not stated)
inactive: max response (CRL-7250) -29.8% | max response (HEK293) 1.09% | max response (HaCat) -27.7% | max response (KB-3-1) -2.72%

C=C1CCC2C(C)(C(=O)OC)CCCC2(C)C1CCC(C)CC(=O)O (configuration not stated)
inactive: outcome (CRL-7250) | max response (HEK293) -9.98% | max response (HaCat) -22.8% | max response (KB-3-1) 0.0997%

C=C(C(=O)OC)C1C(O)CC2(C)C(O)CCC(=O)C2C1O (configuration not stated)
inactive: max response (CRL-7250) -16.1% | max response (HEK293) -7.45% | outcome (HaCat) | max response (KB-3-1) 2.14%

O=C(O)CC1CCC(c2ccc(-c3ccc4nc(C(=O)NCc5ccc(OC(F)(F)F)cc5)cn4c3)cc2)CC1 (configuration not stated)
inactive: max response (CRL-7250) 4.28% | max response (HEK293) -9.35% | max response (HaCat) -3.96% | max response (KB-3-1) -0.0408%

OC[C@H]1O[C@@H](OCCc2ccccc2)[C@H](O[C@@H]2OC[C@](O)(CO)[C@H]2O)[C@@H](O)[C@@H]1O
inactive: max response (CRL-7250) -6.82% | max response (HEK293) -11.4% | max response (HaCat) 0.135% | outcome (KB-3-1)

O=C(NOCC(O)CO)c1ccc(F)c(F)c1Nc1ccc(I)cc1F (configuration not stated)
active: Potency (CRL-7250) 4610 nM
inactive: max response (HEK293) 2.15% | max response (HaCat) -79.3% | outcome (KB-3-1)

CC(C)(O)c1ccc2c(c1)C(O)C[C@H]1[C@](C)(C(=O)O)CCC[C@]21C (some centres not stated)
inactive: max response (CRL-7250) 1.1% | max response (HEK293) 0.619% | max response (HaCat) -7.52% | outcome (KB-3-1)

CC1CCC2C(C(=O)O)=COC(O[C@@H]3O[C@H](CO)[C@@H](O)[C@H](O)[C@H]3O)C12 (some centres not stated)
inactive: max response (CRL-7250) -11.5% | max response (HEK293) -3.47% | max response (HaCat) -2.91% | max response (KB-3-1) -9.1%

Cc1cc(C)c(CNC(=O)c2cc(-c3ccc(CN4CCOCC4)cc3)cc3c2cnn3C2CCCC2)c(=O)[nH]1
inactive: max response (CRL-7250) 1.71% | outcome (HaCat) | max response (KB-3-1) 8.22%
active: Potency (HEK293) 14800 nM

CC(C)O[C@@H]1O[C@H](CO)[C@@H](O)[C@H](O)[C@H]1O
inactive: max response (CRL-7250) 1.32% | max response (HEK293) 1.2% | max response (HaCat) 4.48% | max response (KB-3-1) 2%

CC(CCC1(O)OC2CC3C4CCC5CC(O[C@@H]6O[C@H](CO)[C@@H](O)[C@H](O)[C@H]6O[C@@H]6O[C@@H](C)[C@H](O)[C@@H](O)[C@H]6O)C(O)CC5(C)C4CCC3(C)C2C1C)CO[C@@H]1O[C@H](CO)[C@@H](O)[C@H](O)[C@H]1O (some centres not stated)
inactive: max response (CRL-7250) -4.35% | max response (HEK293) 0.184% | max response (HaCat) -8.4% | max response (KB-3-1) -6.35%

C=CC(C)(O)CC[C@H]1C(=C)CCC2[C@](C)(C(=O)O)CCC[C@@]21C (some centres not stated)
inactive: max response (CRL-7250) 2.31% | max response (HEK293) -3.52% | max response (HaCat) -5.99% | max response (KB-3-1) 0.39%

C[C@@H]1O[C@@H](O[C@H]2[C@H](O)[C@@H](O)[C@H](OC[C@H]3O[C@@H](OC(=O)[C@]45CCC(C)(C)C[C@H]4C4=CCC6[C@@]7(C)CC[C@H](O[C@@H]8OC[C@H](O)[C@H](O[C@@H]9O[C@H](CO)[C@@H](O)[C@H](O)[C@H]9O)[C@H]8O)[C@@](C)(CO)C7CC[C@@]6(C)[C@]4(C)CC5)[C@H](O)[C@@H](O)[C@@H]3O)O[C@@H]2CO)[C@H](O)[C@H](O)[C@H]1O (some centres not stated)
inactive: outcome (CRL-7250) | max response (HEK293) -14.9% | max response (HaCat) -0.978% | max response (KB-3-1) 8.88%

CCc1cnn2c(NCc3ccc[n+]([O-])c3)cc(N3CCCCC3CCO)nc12 (configuration not stated)
active: Potency (CRL-7250) 4.6 nM | Potency (HEK293) 13 nM | Potency (HaCat) 46.1 nM | Potency (KB-3-1) 9.2 nM

CCc1c(-c2ccccc2)c(-c2ccccc2)nn1-c1ccccc1-c1cccc(OCC(=O)O)c1
inactive: max response (CRL-7250) -8.36% | max response (HEK293) -14.2% | max response (HaCat) -10.2% | outcome (KB-3-1)

O=C(O)c1cc(-c2c(-c3ccccc3)nn3ccccc23)n[nH]c1=O
inactive: outcome (CRL-7250) | max response (HEK293) -2.65% | max response (HaCat) -37.3% | outcome (KB-3-1)

Cc1nc2sc(C(=O)NCc3ccncc3)c(N)c2c(C)c1Cl
inactive: max response (CRL-7250) 0.486% | max response (HEK293) -2.15% | max response (HaCat) 0.272% | max response (KB-3-1) -3.45%

CC(C)S(=O)(=O)NC[C@H](C)c1ccc(NC(=O)c2cc(F)cc(F)c2)cc1
inactive: outcome (CRL-7250) | max response (HEK293) -6.11% | max response (HaCat) -5.79% | max response (KB-3-1) 3.14%

COc1cc(O)cc(/C=C/c2ccc(O[C@@H]3O[C@H](CO)[C@@H](O)[C@H](O)[C@H]3O)cc2)c1
inactive: max response (CRL-7250) -0.761% | max response (HEK293) -4.02% | max response (HaCat) 0.534% | outcome (KB-3-1)

C/C1=C\[C@H]2OC(=O)[C@@H](C)[C@@H]2CC/C(C(=O)O)=C/CC1
inactive: max response (CRL-7250) -1.29% | max response (HEK293) -16.7% | max response (HaCat) -0.286% | max response (KB-3-1) -0.178%

Nc1nc2c(ncn2[C@@H]2O[C@@H]3COP(=O)(O)O[C@H]3[C@H]2O)c(=O)[nH]1
inactive: max response (CRL-7250) -1.98% | max response (HEK293) -4.75% | outcome (HaCat) | outcome (KB-3-1)

CC(C)=CCC[C@](C)(O[C@@H]1O[C@H](CO)[C@@H](O)[C@H](O)[C@H]1O)[C@H]1CC[C@]2(C)[C@@H]1[C@H](O)CC1[C@@]3(C)CC[C@H](O)C(C)(C)C3[C@@H](O[C@@H]3O[C@H](CO)[C@@H](O)[C@H](O)[C@H]3O)C[C@]12C (some centres not stated)
inactive: max response (CRL-7250) -0.753% | max response (HEK293) -3.92% | max response (HaCat) 4.06% | max response (KB-3-1) 9.79%

O=C(O[C@H]1[C@@H]2C[C@@H]3OC[C@](O)([C@@H]1Cl)[C@H]2C(O[C@@H]1O[C@H](CO)[C@@H](O)[C@H](O)[C@H]1O)O3)c1ccc(O)c(O)c1 (some centres not stated)
inactive: max response (CRL-7250) -7.93% | max response (HEK293) -2.09% | max response (HaCat) -10.7% | max response (KB-3-1) 6.86%

CC1(C)CCC2(C(=O)OC3OCC(O)C(O)C3O)CCC3(C)C(=CCC4C5(C)CC(O)C(OC6OC(COC7OCC(O)C(O)C7O)C(O)C(O)C6O)C(C)(C)C5CCC43C)C2C1 (configuration not stated)
inactive: max response (CRL-7250) 1.81% | max response (HEK293) -7.77% | max response (HaCat) 2.92% | outcome (KB-3-1)
